# Cruzain Triton: blocks cruzain activity in presence of Triton detergent. P25779. purified cruzain, Z-FR-AMC fluorescence, 0.01% Triton. Potency, µM, without a hit: max response, negative = inhibition, most hits filed as inhibitors. actives 0.43% (n = 200,000);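 further: plate controls were neutral wells for no effect and buffer without enzyme for full effect; nearly all actives have a fitted effect of over 40% in size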
# Target sequence (P25779 123-467 limits assumed): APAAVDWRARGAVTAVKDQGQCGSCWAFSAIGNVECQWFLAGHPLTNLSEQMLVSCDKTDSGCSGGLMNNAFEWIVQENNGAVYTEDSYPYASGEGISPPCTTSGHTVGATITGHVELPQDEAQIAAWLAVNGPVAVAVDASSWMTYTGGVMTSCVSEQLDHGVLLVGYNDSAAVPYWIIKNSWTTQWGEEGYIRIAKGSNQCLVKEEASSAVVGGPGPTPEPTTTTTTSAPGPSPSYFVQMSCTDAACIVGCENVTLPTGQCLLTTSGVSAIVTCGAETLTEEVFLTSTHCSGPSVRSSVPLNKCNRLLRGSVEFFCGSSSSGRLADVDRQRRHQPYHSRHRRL
#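 Enzyme 1.5 nM, Z-FR-AMC 2 uM, NaOAc 100 mM pH 5.5, DTT 5 mM, Triton X-100 0.01%; 15 min RT compound preincubation; kinetic ex360/em450, 60 s delta.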
# Cruzain noTriton: cruzain (T. cruzi) inhibition without detergent | P25779 | purified cruzain, Z-FR-AMC fluorescence, no detergent | Potency, µM, without a hit: max response, negative = inhibition, usual class: inhibitors | actives 2.3% (n = 200,000) | AID 1476;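 further: plate controls were enzyme without inhibitor for no effect and buffer without enzyme for full effect; nearly all actives have a fitted effect of over 40% in size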
#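 Detergent-free condition (0.00005% Triton X-100) in acetate buffer pH 5.5 with DTT. 1.5 nM enzyme and compound were pre-mixed 15 min, then 2 uM Z-FR-AMC substrate added; reaction progress from fluorescence change between first and third reads (60 s).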
# Active calls of the source: *; u = inconclusive. Rows were chosen to be rich in hits. Some 2.5% of all compounds tested hit in one or more screens of this group. The call rests on the fitted dose curve; in most records, active means well fitted curve in the direction sought with a large enough effect; inconclusive means small, poorly fitted or top-dose-only effect, or another doubt; inactive means no such curve, though single readings can be large; an effect the other way counts as inactive or inconclusive. Potency means the concentration at half of the fitted maximal effect.
SMILES,Cruzain Triton,Cruzain noTriton
CCO[P@]1(=O)OC[C@@H]2O[C@H](n3cnc4c(N)ncnc43)[C@H](O)[C@@H]2O1,2%,-4%
CCOC(=O)N1CCN(C(=O)c2ccc3c(c2)N(Cc2ccccc2F)C(=O)c2ccccc2S3(=O)=O)CC1,0%,-9%
CCOc1ccc(C2C(C#N)=C(N)Oc3c2c(=O)oc2ccccc32)cc1 (stereo unspecified),-5%,-16%
CCOc1ccccc1-c1noc(CSc2nnc(-c3ccncc3)n2-c2ccc(F)cc2)n1,-4%,-3%
Cc1cccc(NS(=O)(=O)c2ccc3[nH]c(=O)[nH]c3c2)c1C,-2%,6%
CC(c1ccccc1)N1CCn2c(nc3cc(NC(=O)c4cccs4)ccc32)C1 (stereo unspecified),-4%,32µM*
Cc1cc(OCCn2cc(C(=O)c3cccs3)c3ccccc32)ccc1Cl,-2%,-12%
COc1ccc2c(=O)c3c(=O)n(Cc4ccco4)c(-c4ccc(C)cc4)nc3oc2c1,-6%,-23%
Cc1cccc(NC(=O)CSc2cn(CC(=O)N3CCOCC3)c3ccccc23)c1C,-4%,23%
C=CCOc1cccc(/C=N/NC(=O)CN(c2cc(Cl)ccc2OC)S(=O)(=O)c2ccc(C)c([N+](=O)[O-])c2)c1,-1%,u
O=C(O)CN1CCN(CC(=O)O)CC(=O)[O][Hg][O]C(=O)C1,14%,3%
CCN1C(c2ccccc2)=C(c2ccccc2)S/C1=C/C=C1\SC(=S)N(C)C1=O,-6%,10µM*
CC(=O)NCCc1nc2ccccc2n1CCCCOc1ccc(Cl)cc1,-10%,u
CC(C)c1ccc(NC(=O)Cn2nnc(C(=O)NCc3cccs3)c2N)cc1,0%,-7%
COC(=O)c1ccc(NC(=O)CNC(=O)C2CCCCC2)cc1,5%,1%
CCc1cccc(-n2c(=O)c3cccnc3n2CC(=O)NCc2ccc(C)cc2)c1,1%,-17%
Cc1ccc(-c2nnc(Nc3ccccc3)c3ccccc23)cc1S(=O)(=O)NCc1nc2ccccc2[nH]1,-6%,u
COc1ccc(CC(=O)Nc2ccc(-c3noc(-c4cccc(OC)c4)n3)cc2)cc1,3%,7.9µM*
Cc1ccc(NC(=O)C(OC(=O)c2ccc(C=O)cc2)c2ccccc2)cc1Cl (stereo unspecified),-9%,25µM*
O=C(NCCc1csc(-c2cccnc2)n1)c1cccc(C(F)(F)F)c1,-8%,8%
CCOC(=O)c1scc(-c2ccc(C)cc2)c1S(=O)(=O)Nc1cc(Cl)ccc1OC,1%,1%
COc1ccc(NC(=O)c2ccc3ccccc3n2)cc1S(=O)(=O)Nc1ccccc1Cl,-2%,13µM*
O=C(NC1CCCC1)c1cc2c(ccc3ccccc32)o1,-15%,-4%
Clc1cccc(-c2cc3nc4c(c(N5CCNCC5)n3n2)CCCC4)c1,-5%,25µM*
CC(CNC(=O)C(C)(C)C)NC(=O)C(C)(C)C (stereo unspecified),-3%,5µM*
SMILES,Cruzain Triton,Cruzain noTriton
CCNc1cc2oc(=O)c(CN3CCOCC3)c(C)c2cc1C,28µM*,u
COc1ccc(OC)c(-c2cn(S(=O)(=O)c3ccccc3)nc2N)c1,-14%,-1%
O=C(Nc1ccc(Cn2cccn2)cc1)c1ccc(COc2cccc(Br)c2)cc1,-4%,-13%
Cc1ccc(S(=O)(=O)c2nc(-c3cccs3)oc2SCC(=O)Nc2cc(C)cc(C)c2)cc1,-5%,-27%
CC(C)NC(=O)[C@@H]1C[C@H]1[C@@H](NC(=O)OCc1ccccc1)c1ccccc1,1%,-4%
Cc1ccc(NC(=O)c2c(C)oc3ncn(CC(C)C)c(=O)c23)nc1,-2%,-6%
Cc1ccc(Nc2nc3ccccc3s2)cc1,-10%,8%
COc1cccc(Nc2ccc3cc(S(=O)(=O)N4CCC(C)CC4)ccc3n2)c1,-4%,4%
CCc1ccc(-c2csc3[n+]2CCN3C(C)=O)cc1,18µM*,-21%
CSc1ccc(CCNC(=O)CN2C(=O)COc3ccc(S(=O)(=O)N4CCCCCC4)cc32)cc1,1%,-8%
COc1cccc(Cn2c(CNS(=O)(=O)c3ccc(F)c(Cl)c3)nc3cccnc32)c1,-9%,-9%
O=C(NCc1ccccc1)C1CCN(S(=O)(=O)c2ccc3c(c2)CCCN3C(=O)C2CCC2)CC1,-3%,1%
Cc1ccc(C(=O)COC(=O)c2ccccc2NC(=O)c2ccccc2)cc1[N+](=O)[O-],-3%,u
O=C(Nc1ccc(Cl)cc1)Nc1nnc(SCc2ccc(Cl)cc2)s1,1%,7.9µM*
O=C(Cn1c(=O)c2ccccc2n(CC(=O)Nc2ccc(Cl)cc2)c1=O)NCCc1ccccc1,0%,13µM*
CCCn1c(Nc2nc3ccccc3n2C)nc2ccccc21,0%,20µM*
COc1ccc(-c2nc(NC(=O)c3ccccc3)sc2-c2ccc([N+](=O)[O-])cc2)cc1,-2%,7.9µM*
Cc1sc2nc(CSc3cccc(C(F)(F)F)c3)[nH]c(=O)c2c1C,-3%,25µM*
Cc1cccc(NC(=S)NC(=O)c2cc(-c3ccccc3)nc3ccccc23)c1,8%,20µM*
CCOC(=O)c1sc(NC(=O)c2ccncc2)c(C#N)c1C,-12%,-9%
O=C1C2=C(Nc3ccccc3SC2c2ccccc2C(F)(F)F)c2ccccc21 (stereo unspecified),-8%,u
O=C(COC(=O)c1ccc(-c2ccc([N+](=O)[O-])cc2)o1)NC(=O)NC12CC3CC(CC(C3)C1)C2,-5%,25µM*
CC(=O)CSc1nc(N)c(C#N)c(-c2cccs2)c1C#N,-4%,-9%
O=C(/C=C/c1ccccc1Cl)Nc1nc(-c2cccs2)ns1,-1%,u
COc1cc(SC#N)ccc1N=Cc1c(C)[nH]n(-c2ccc(C)cc2C)c1=O,-2%,-17%
SMILES,Cruzain Triton,Cruzain noTriton
Cc1ccccc1Nc1nc(=O)c2cc([N+](=O)[O-])ccc2s1,-1%,-18%
COc1ccc(Oc2ncc3nc(-c4cccs4)c(=O)n(Cc4cccs4)c3n2)cc1,4%,7.9µM*
Cc1ccccc1N=Nc1ccc(O)c2ncccc12,0%,20µM*
CCSc1nn(CC(=O)Nc2cccc(CC)c2)c(N)c1S(=O)(=O)c1ccccc1,-6%,11%
C/C(=C\C(=O)c1ccc(F)cc1)Nc1ccc(N2CCOCC2)cc1,0%,-12%
CCCCC/C=C\C\C=C/C=C/C=C/[C@@H](SCC(NC(=O)CCC(N)C(=O)O)C(=O)NCC(=O)O)[C@@H](O)CCCC(=O)O (stereo partly specified),4%,-3%
COc1ccc(NC(=O)C2=C(C)Nc3nc(SCc4ccccc4C)nn3C2c2cc(OC)c(O)c(OC)c2)cc1 (stereo unspecified),-4%,10µM*
O=C(N/N=C\c1cn(-c2ccccc2)nc1-c1ccccc1)c1ccc2c(c1)OCO2,0%,20µM*
CCSc1ccccc1C(=O)Nc1ccc(-c2nc3ccccc3s2)c(O)c1,1%,7.9µM*
CCOc1ccccc1NC(=O)Nc1ccc2nc(N3CCN(C)CC3)cc(C)c2c1,-6%,-2%
O=C(Nc1ccc(Cn2cccn2)cc1)c1ccc(COc2ccc(Br)cc2)cc1,2%,13µM*
Cc1cccc(NC(=O)CSc2nc(C)c(CC(=O)c3ccc(Br)cc3)c(C)c2C#N)c1C,3%,13µM*

# Source: PubChem BioAssay
